aSyn UTR act: Activators via SNCA 5'UTR binding, MLPCN; AID 1814, 2009; 7.1% of 300,000 active; activity score, % (tested at 7.5 µM), hits read low; alpha-synuclein 5'UTR reporter, activators screen; in the data active = activity score below about -60%
Active calls of the source: *. The list is a sample of the results.

SMILES	aSyn UTR act
CCc1ccc2nc(NC(=O)c3ccc(N4C(=O)CCC4=O)cc3)sc2c1	-73*
Cc1cc(N2CCN(Cc3cn(C)nc3-c3cccc(Cl)c3)CC2)cc(C)n1	72
Cc1ccc(Cn2nc(C)cc2C(=O)Nc2ccccc2Cl)cc1	-151*
Cc1nc2cc(-c3ccc(Br)cc3)[nH]n2c(=O)c1Cl	-74*
Cc1cccc2cc3c(N)c(C#N)sc3nc12	84
CCc1cc2c(=O)n(-c3ccc(C)cc3)cnc2s1	-149*
Cc1cccc(C(=O)Nc2sc(C)c(-c3ccccc3)c2C#N)c1	-260*
Cc1ccc2nc(N/C(=N/S(=O)(=O)c3ccc(F)cc3)c3ccccc3)sc2c1	-107*
CCOc1ccc(-c2nc(C)c(C(C)=O)n2O)cc1	-173*
Nc1ccc(C(=O)c2ccc3c(c2)OCCO3)cc1N	-166*
NC(=O)c1ccccc1NC(=O)CCc1ccccc1	-113*
CCC(=O)NC(=S)Nc1ccc(NC(=O)c2ccco2)cc1	-86*
Cc1c(C(=O)Nc2ccccc2)sc2nc[nH]c(=O)c12	-72*
CC(C)c1ccc(C(O)Cc2nc3ccccc3n2C)cc1 (stereo not drawn)	-102*
COCCCNC(=O)COC(=O)c1ccc(-c2nc3ccccc3s2)s1	-68*
CCOc1ccc(NC(=O)c2ccc(NC(=O)COC(=O)Cc3ccc(OC)cc3)cc2)cc1	-93*
COc1cccc(C(=O)Nc2ccc(N(C)C)cc2)c1OC	-214*
O=C(Cn1cc(C(F)(F)F)cc(Cl)c1=O)NCc1ccc(F)cc1	-81*
COc1ccccc1C(=O)NNC(=O)c1ccccc1	-74*
Brc1ccccc1-c1nnc(-c2cccnc2)o1	-106*
O=C(c1ccc2oc(CCCc3ccccc3)nc2c1)N1CCCCC1CO (stereo not drawn)	-87*
Cc1cccc(C)c1OCc1cc(C(=O)N2CC3C[C@@H]4CC2C[C@H](C3)C4)no1	-117*
Cc1cc(C)cc(C(=O)NC(=S)Nc2ccc(-c3cc4ccccc4oc3=O)cc2)c1	97
c1ccc(OCc2cc(-c3ccccc3)no2)cc1	-169*
Nc1c(-c2ccc(Cl)cc2)cnc2c(-c3ccc(F)cc3)cnn12	-95*
SMILES	aSyn UTR act
Cc1ccc(NC(=O)Nc2cccc(C)n2)c(C)c1	-104*
COCc1c(C(=O)Nc2nc(C)cs2)oc2ccccc12	-88*
COC(=O)c1ccc(N2CCN(c3ccccc3)CC2)nc1	-231*
Cc1ccc(NC(=O)C2C3C=CC4(CN(Cc5cccnc5)C(=O)C24)O3)cc1 (stereo not drawn)	-80*
COc1ccccc1NC(=O)Nc1ccc(N2CCOCC2)cc1	-134*
Cc1nn(-c2ccc(N3CCCCC3)nn2)c(C)c1CCC(=O)Nc1ccc(F)cc1	-90*
Nc1ccc(-c2nnc(-c3ccc(N)cc3)o2)cc1	-106*
O=C(/C=C/c1ccc(O)c([N+](=O)[O-])c1)c1ccc2ccccc2c1	-124*
COc1ccc2sc3c(=O)[nH]c4ccccc4c3c2c1	63
O=C(O)c1cc(N/N=C/c2ccc(-c3ccccc3)cc2)ccc1Cl	-202*
COc1ccc(-c2csc(NC(=O)CSc3nc(C)cs3)n2)cc1	-153*
O=C(CSc1nc2ccccc2o1)Nc1nc(-c2ccccc2)cs1	-111*
CC1=C(C)/C(=N\OS(=O)(=O)c2ccccc2)C=CC1=O	-80*
O=[N+]([O-])c1cc(-c2nnc(-c3ccccc3)o2)ccc1Oc1ccc(Cl)cc1	-95*
CCCC(=O)Nc1nc(-c2ccc(OC)cc2)cs1	-123*
CN(C(=O)c1cc(-c2ccc3c(c2)OCO3)on1)c1ccccc1	-167*
Cc1csc(NC(=O)c2sccc2C)n1	-68*
O=C(CC(=O)Nc1ccccc1)Nc1ccccc1	-69*
Cc1ccc(C(=O)OCC(=O)NCc2cccs2)c(C)c1	-75*
CC1(C(=O)OCC(=O)c2c[nH]c3ccccc23)CC1(Cl)Cl (stereo not drawn)	-260*
CCc1ccc(NC(=O)c2cnc3n(c2=O)CCS3)cc1	-185*
Cc1cc(C(=O)N/N=C/c2ccccc2Br)no1	-68*
CCC(c1nnc(SCc2nc3ccccc3s2)n1Cc1ccccc1)N(C)C (stereo not drawn)	-101*
O=C(Nc1ccccc1)NN(C(=O)CCl)c1ccccc1	-125*
O=C(Nc1ccccc1O)c1c(O)c2c([nH]c1=O)CCCC2	-182*
SMILES	aSyn UTR act
CC(C)(C)c1csc(N/N=C/c2cccnc2)n1	-173*
COc1cccc(Nc2nc(CC(C)=O)ns2)c1	-86*
S=c1[nH]c(-c2ccc(Cl)cc2)cs1	-76*
O=C(N/N=C/c1cccc(Cl)c1)c1c(O)c2c([nH]c1=O)CCCC2	-100*
O=C(/C=C/c1cccs1)Nc1ccc(N2CCOCC2)c(S(=O)(=O)Nc2ccccc2Cl)c1	-139*
CC(C)(C)c1ccc(C(=O)Nc2cccc([N+](=O)[O-])c2)cc1	-193*
N#C/C(C(=O)Oc1ccccc1)=C1\C=CC=CN1	-80*
Cc1cccc(NC(=O)c2ccc3c(c2)OCCO3)c1C	-113*
O=C(N=Nc1c(O)[nH]c2ccc(Br)cc12)c1cc(-c2cccs2)nc2ccccc12	81
CCOC(=O)c1c(C)oc2c1c1c(c3ccccc32)OCN(CCCC(=O)O)C1	-108*
Nc1cc(N)nc(SCC(=O)Nc2ccc(Br)cc2Cl)n1	-79*
Cc1ccc(/C=N/Nc2nc(C(C)(C)C)cs2)o1	-123*
CN(C(=O)COC(=O)c1nc(Cl)c(Cl)c(Cl)c1Cl)C1CCS(=O)(=O)C1 (stereo not drawn)	-210*
Cc1ccc(C=Nc2ccccc2C(N)=O)o1	-154*
Cc1ccc(OCC(=O)Nc2ccc(F)cc2)c([N+](=O)[O-])n1	-167*
O=C(NCCc1ccccc1)C1CCN(C(=O)Nc2ccccc2)CC1	-66*
COc1ccc(C(=O)Nc2cccc([N+](=O)[O-])c2)cc1Br	-85*
CC(=O)c1sc(NC(=O)c2ccc(Cl)cc2)nc1C	-108*
Cc1nn(CCOc2ccccc2)c(=O)n1-c1ccc(F)cc1	-65*
CCOC(=O)C1(Cc2cccc(OC)c2)CCCN(C(=O)c2ccccc2C)C1 (stereo not drawn)	-84*
Cc1cc(C(=O)OCC(=O)Nc2c(F)cccc2F)c(C)n1-c1ccccc1	-103*
CS(=O)(=O)c1nc2c(cc1C#N)CCCC2	-85*
COc1ccc(OC)c(NC(=O)c2cc(-c3cc(C)c(C)cc3O)n[nH]2)c1	-95*
Cc1ccc2nc3sc(C(=O)N4CCOCC4)c(N)c3cc2c1	100
O=[N+]([O-])c1cccc(NC(=S)Nc2nc(-c3ccc(Cl)cc3Cl)cs2)c1	73
SMILES	aSyn UTR act
Cc1cc(NC2CCCC2)n2ncc(-c3ccccc3)c2n1	60
COc1cc(-c2noc(C)c2/C=C/c2ccc(N)cc2)cc(OC)c1OC	104
Cc1c(C)c2ccc(OCC(=O)c3ccccc3)cc2oc1=O	-80*
O=C(N=Nc1c(O)[nH]c2ccccc12)c1cccs1	-74*
O=C(NC(=S)NC1CCCCCC1)c1cncc(Br)c1	-168*
COc1cc2c(cc1NC(=O)c1cccc([N+](=O)[O-])c1)oc1ccccc12	81
Cc1ccc2oc(C(=O)Nc3nonc3C)c(C)c2c1	-106*
Cc1nc(Nc2cnc(/C=C/c3cc(C(=O)Nc4cccc(C(F)(F)F)c4)ccc3C)cn2)cc(N2CCNCC2)n1	81
